# Results as given in PubChem BioAssay (NCATS).
# Results filed as inconclusive are left out. A call without a number means that no potency is given here. Active and inactive are the calls of the source. The call rests on the fitted dose curve; in most records, active means well fitted inhibition curve with a large enough effect; inconclusive means small, poorly fitted or top-dose-only effect; inactive means flat fitted curve, though single readings scatter.
# Legend:
# Assay in all cases: qHTS profiling for inhibitors of Plasmodium falciparum proliferation (AID 504749); further: nearly all actives have a fitted effect of over 60% in size
# Conditions in all cases: P. falciparum in erythrocytes, SYBR Green DNA, 72 h; series mostly up to 28.7 µM
# CP217 = tested on: CP217
# Summary of the method: (§1)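 P. falciparum-infected erythrocytes (0.3% parasitemia, 2.5% hematocrit) incubated with compound 72 h at 37 C, 5% CO2. Parasite DNA detected by SYBR Green after lysis, overnight at room temperature; normalised to 0.29 uM artemisinin and DMSO.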
# CP247 = tested on: CP247
# Summary of the method: as §1
# CP252 = tested on: CP252
# Summary of the method: as §1
# CP256 = tested on: CP256
# Summary of the method: as §1
# CP262 = tested on: CP262
# Summary of the method: as §1
# CP266 = tested on: CP266
# Summary of the method: as §1
# CP269 = tested on: CP269
# Summary of the method: as §1
# CP291 = tested on: CP291
# Summary of the method: as §1
# CP315 = tested on: CP315
# Summary of the method: as §1
# CP325 = tested on: CP325
# Summary of the method: as §1
# CP329 = tested on: CP329
# Summary of the method: as §1
# CP268 = tested on: CP268
# Summary of the method: as §1
# CP305 = tested on: CP305
# Summary of the method: as §1
# CP238 = tested on: CP238
# Summary of the method: as §1
# CP250 = tested on: CP250
# Summary of the method: as §1
# CP260 = tested on: CP260
# Summary of the method: as §1
# CP286 = tested on: CP286
# Summary of the method: as §1
# CP237 = tested on: CP237
# Summary of the method: as §1
# CP265 = tested on: CP265
# Summary of the method: as §1
# CP297 = tested on: CP297
# Summary of the method: as §1
# Potency means the concentration at half of the fitted maximal effect.
Structure (SMILES),Potency (CP217),Potency (CP247),Potency (CP252),Potency (CP256),Potency (CP262),Potency (CP266),Potency (CP269),Potency (CP291),Potency (CP315),Potency (CP325),Potency (CP329),Potency (CP268),Potency (CP305),Potency (CP238),Potency (CP250),Potency (CP260),Potency (CP286),Potency (CP237),Potency (CP265),Potency (CP297)
c1ccc(CN(CC2=NCCN2)c2ccccc2)cc1,inactive,inactive,inactive,inactive,inactive,inactive,inactive,inactive,inactive,inactive,inactive,,,,,,,,,
COc1ccc2[nH]c(S(=O)Cc3ncc(C)c(OC)c3C)nc2n1 (centres undefined),,11.2 µM (active),,,inactive,,inactive,inactive,inactive,inactive,inactive,inactive,inactive,,,,,,,
CCOC(CN1CCN(CC(C)C(=O)c2ccccc2)CC1)c1ccccc1 (centres undefined),inactive,,inactive,inactive,inactive,inactive,inactive,inactive,inactive,inactive,inactive,inactive,inactive,inactive,inactive,inactive,inactive,,,
COC(=O)C1=C(C)NC(C)=C(C(=O)OC)C1c1ccccc1[N+](=O)[O-],inactive,,inactive,inactive,inactive,inactive,inactive,inactive,inactive,inactive,inactive,inactive,inactive,inactive,,,inactive,inactive,inactive,inactive
CNCCCC1c2ccccc2C=Cc2ccccc21,,inactive,inactive,,inactive,inactive,,inactive,inactive,,inactive,inactive,inactive,,inactive,inactive,inactive,inactive,,inactive
CC(C)(C)NCC(O)COc1ccc(NC(=O)NC2CCCCC2)cc1 (centres undefined),inactive,,inactive,inactive,inactive,inactive,inactive,inactive,inactive,inactive,inactive,inactive,inactive,inactive,inactive,inactive,inactive,inactive,inactive,inactive
CN1CCN(C2Cc3ccccc3Sc3ccc(Cl)cc32)CC1 (centres undefined),,inactive,inactive,inactive,inactive,inactive,inactive,inactive,inactive,inactive,inactive,,inactive,inactive,inactive,,,,inactive,
C[C@]12C[C@H](O)[C@H]3[C@@H](CCC4=CC(=O)CC[C@@]43C)[C@@H]1CC[C@@H]2C(=O)CO,,,,,inactive,inactive,inactive,inactive,inactive,inactive,inactive,inactive,inactive,,,inactive,inactive,inactive,,inactive
O=C(O)[C@@H]1CSCN1,inactive,,inactive,inactive,inactive,,inactive,inactive,inactive,inactive,inactive,inactive,inactive,inactive,inactive,inactive,inactive,inactive,inactive,inactive
CNCCC(Oc1ccc(C(F)(F)F)cc1)c1ccccc1 (centres undefined),inactive,,,,inactive,inactive,,,inactive,,inactive,,,,,,10 µM (active),inactive,,inactive
